D3 antag: qHTS of D3 Dopamine Receptor Antagonist: qHTS; D(3) dopamine receptor (Homo sapiens), P35462; D3R cells, DiscoveRx beta-arrestin luminescence, antagonist mode; hits give low values; max response, negative = inhibition, %; 360,000 compounds, 2.5% hits; in the data active = max response below about -50%; inconclusive = no clear call, values can overlap the other calls; note: % is set by controls: 0 for no effect and ±100 for the full control effect
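Cells expressing the human receptor were seeded at 1500 cells/well, incubated overnight at 37 degrees C in 5% CO2, then exposed to library compounds with dopamine controls for 90 minutes at 37 degrees C before luminescent detection.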
IL-1B inflam inh: qHTS for Inhibitors of Inflammasome Signaling: IL-1-beta AlphaLISA Primary Screen; 360,000 compounds, 4.7% hits; AID 743279, 2014; activity change, % at 57.5 µM; THP-1 LPS/ATP IL-1B secretion, AlphaLISA, 16 h; hits give low values; in the data active = activity change below about -50%; inconclusive = mostly about -30% to -49%; note: % is set by controls: 0 for no effect and ±100 for the full control effect
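Secreted IL-1B measured by AlphaLISA bead assay after 16 h compound exposure of THP-1 cells; compounds (final up to 57.5 uM) added 1 h before LPS (250 ng/mL) and ATP (1.25 mM) stimulation; lower signal means less secretion.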
DT40 TDP1 CPT: qHTS for Inhibitors of human tyrosyl-DNA phosphodiesterase 1 (TDP1): qHTS in cells in presence of CPT | Potency, µM (series often up to 46.2 µM), inactives show at the top dose activity change, negative = growth inhibition, actives largely listed as inhibitors | 420,000 compounds, 12% hits | chicken DT40 Tdp1-/-;hTDP1 cells + 20 nM CPT, ATP luminescence, 48 h; note: potency is the fitted concentration of half-maximal effect; % is set by controls: 0 for no effect and ±100 for the full control effect; nearly all actives have a fitted effect of over 55% in size
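Chicken DT40 Tdp1-/- cells complemented with human TDP1, 400 cells/well, exposed to compounds plus 20 nM camptothecin for at least 48 h at 37 C; viability read as ATP content by CellTiter-Glo luminescence.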
DT40 TDP1 no CPT: qHTS for Inhibitors of human tyrosyl-DNA phosphodiesterase 1 (TDP1): qHTS in cells in absence of CPT; DT40 Tdp1-/- hTDP1 cells, no CPT, ATP luminescence, 48 h; Potency, µM (doses to about 46.2 µM), for the others: top-dose activity change, negative = growth inhibition, usual class: inhibitors; 420,000 compounds, 15% hits; AID 686978, 2013; note: potency is the fitted concentration of half-maximal effect; % is set by controls: 0 for no effect and ±100 for the full control effect; nearly all actives have a fitted effect of over 55% in size
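A cellular qHTS used chicken DT40 cells lacking endogenous Tdp1 but carrying stably transfected human TDP1. Compounds were applied without camptothecin, and cell growth kinetics were judged by ATP-dependent luminescence after ≥48 hr.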
D3 ag: qHTS of D3 Dopamine Receptor Agonist: qHTS; D(3) dopamine receptor (Homo sapiens), P35462; 410,000 compounds, 0.58% hits; D3R DiscoveRx beta-arrestin cells, luminescence, 90 min; max activation, %; in the data active = max activation above about 30%; note: 0% is about no effect
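Agonist mode: compounds and dopamine controls were applied to plated cells for 90 min at 37 degrees C after an overnight attachment at 1500 cells/well. Luminescent read-out followed 30 - 60 minutes at room temperature with DiscoveRx detection reagent.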
ClpP mod: qHTS Assay for Activators of ClpP. ATP-dependent Clp protease proteolytic subunit (Bacillus subtilis (strain 168)), P80244. Potency, µM (doses to about 57.5 µM), for inactives: at the top dose activity change, negative = active. purified B. subtilis ClpP, FRET peptide cleavage, 20 min. 340,000 compounds, 1.9% hits; active = well fitted falling curve with a large enough effect; inconclusive = small, poorly fitted or top-dose-only effect; inactive = no such curve, though single readings can be large or run the other way; note: potency is the fitted concentration of half-maximal effect; the source files actives as falling curves though it sought activators and does not explain the sign; nearly all actives have a fitted effect of over 65% in size
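Buffer: 100 mM Tris/HCl pH8, 100 mM KCl, 0.05% low protease BSA, 2.5% glycerol, 0.01% Tween-20. ClpP 10 microg/mL final; 20 min RT; delta FRET normalized to ADEP and DMSO controls.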
* hit, by the source's call. An excerpt weighted towards active compounds, which were near 21% of everything screened. Unless noted, calls come from the whole dose curve; as a rule, active = well fitted inhibition curve with a large enough effect; inconclusive = small, poorly fitted or top-dose-only effect; inactive = flat fitted curve, though single readings scatter.

Cc1ccccc1-c1nc(CN2CCC(C(=O)N3CCC(C(N)=O)CC3)CC2)c(C)o1 was read as D3 antag inconclusive, IL-1B inflam inh -19, DT40 TDP1 CPT 18%, DT40 TDP1 no CPT -1%, D3 ag -14 and ClpP mod -3%.
COc1ccc(/C(C)=N/Nc2nc(C)cc(-c3ccccc3)n2)cc1 was read as D3 antag 9, IL-1B inflam inh -16, DT40 TDP1 CPT 4.1µM*, DT40 TDP1 no CPT 4.6µM*, D3 ag 48* and ClpP mod 0%.
COc1ccc2cnnc(SCC(=O)Nc3ccccc3)c2c1OC was read as D3 antag -3, IL-1B inflam inh -58*, DT40 TDP1 CPT -28%, DT40 TDP1 no CPT inconclusive, D3 ag -4 and ClpP mod -3%.
Screening O=C(CC1(O)C(=O)N(C/C=C/c2ccccc2)c2ccccc21)c1ccccn1 (stereo unspecified) returned D3 antag -14, IL-1B inflam inh 34, DT40 TDP1 CPT 1.3µM*, DT40 TDP1 no CPT 0.89µM*, D3 ag -9 and ClpP mod 0%.
`CCC(C(=O)NCCc1ccc(SC)cc1)n1nc(C)c2sc3ccccc3c2c1=O` (stereo unspecified) gave DT40 TDP1 CPT inconclusive, DT40 TDP1 no CPT 23µM*, D3 ag 1 and ClpP mod -13%.
`C(=C\c1ccccc1)/CN1CCN(C(c2cccs2)c2nnnn2Cc2ccccc2)CC1` (stereo unspecified) gave D3 antag -73*, IL-1B inflam inh -3, DT40 TDP1 CPT inconclusive, DT40 TDP1 no CPT 21µM*, D3 ag -18 and ClpP mod -1%.
For Cc1cccc(N(CC(=O)NC2CCCC2)C(=O)CNC(=O)c2ccco2)c1C the results were D3 antag -8, IL-1B inflam inh 0, DT40 TDP1 CPT 3%, DT40 TDP1 no CPT -7% and D3 ag 0.
Screening CC12CCC(=O)N1C(C(=O)N1CCN(c3ccc([N+](=O)[O-])cc3)CC1)CS2 (stereo unspecified) returned D3 antag 11, IL-1B inflam inh 2, DT40 TDP1 CPT inconclusive, DT40 TDP1 no CPT 21µM*, D3 ag 1 and ClpP mod -3%.
`CN1CCN(S(=O)(=O)c2ccc(N3CCN(C(c4ccccc4)c4ccccc4)CC3)nc2)CC1` gave D3 antag -6, IL-1B inflam inh 19, DT40 TDP1 CPT inconclusive, DT40 TDP1 no CPT 16µM* and D3 ag -9.
CCCCCOc1ccc(C(=O)N(Cc2ccccc2)C2CCS(=O)(=O)C2)cc1 (stereo unspecified) was read as DT40 TDP1 CPT inconclusive, DT40 TDP1 no CPT 21µM*, D3 ag 5 and ClpP mod 0%.
For C[C@@]12C(=O)N(CC3CC3)CC(=O)N1[C@H](/C=C/c1ccccc1)[C@@H]1C(=O)N(c3ccccc3)C(=O)[C@@H]12 the results were D3 antag 2, IL-1B inflam inh 4, DT40 TDP1 CPT 3%, DT40 TDP1 no CPT 8%, D3 ag -2 and ClpP mod 0%.
For CCN1CCc2c(sc(NC(=O)c3ccc(S(=O)(=O)N(CC)c4ccccc4)cc3)c2C(N)=O)C1 the results were D3 antag -15, IL-1B inflam inh -96*, DT40 TDP1 CPT inconclusive, DT40 TDP1 no CPT 15µM*, D3 ag -3 and ClpP mod 0%.
CN(Cc1ccccc1)C(=O)c1csc([C@@H]2O[C@H](CO)[C@@H](O)[C@H]2O)n1 was read as D3 antag 16, IL-1B inflam inh -12, DT40 TDP1 CPT -25%, DT40 TDP1 no CPT -3%, D3 ag 1 and ClpP mod -1%.
`CCc1nc2ccc(C(=O)Nc3cc(-c4ccccc4)ccc3OC)cn2c1N(CC)Cc1cccc(Br)c1` gave D3 antag 36, IL-1B inflam inh inconclusive, DT40 TDP1 CPT inconclusive, DT40 TDP1 no CPT inconclusive, D3 ag 5 and ClpP mod inconclusive.
COc1cc(/C=C/C(=O)NCC2CCCCC2)cc(OC)c1OC was read as D3 antag 7, IL-1B inflam inh -7, DT40 TDP1 CPT -2%, DT40 TDP1 no CPT -19% and D3 ag -7.
Screening O=[N+]([O-])c1ccc(C2=NN(CCO)C(=Nc3ccc(OC(F)(F)F)cc3)SC2)cc1 returned D3 antag -56*, IL-1B inflam inh -63*, DT40 TDP1 CPT 18µM*, DT40 TDP1 no CPT 21µM* and D3 ag 10.
CN1CCC(Oc2ccc(Sc3ccccc3)cc2)CC1 was read as D3 antag -21, IL-1B inflam inh -55*, DT40 TDP1 CPT inconclusive, DT40 TDP1 no CPT 23µM*, D3 ag -16 and ClpP mod -3%.
`Cc1ccc(OCC(=O)Nc2nc(-c3ccc(Br)cc3)ns2)cc1` gave DT40 TDP1 CPT -30%, DT40 TDP1 no CPT inconclusive, D3 ag 9 and ClpP mod 1%.
`CCOc1ccc(Cn2c(CNS(=O)(=O)c3cccc(Cl)c3)nc3cccnc32)cc1` gave DT40 TDP1 CPT inconclusive, DT40 TDP1 no CPT inconclusive, D3 ag 9 and ClpP mod 1%.
Screening CC1CCC(NC(=O)COC(=O)c2n[nH]c(=O)c3ccccc23)CC1 (stereo unspecified) returned D3 antag 8, IL-1B inflam inh 15, DT40 TDP1 CPT -19%, DT40 TDP1 no CPT 1%, D3 ag -2 and ClpP mod 1%.
CCCCCC(=O)Nc1nc(C)c(-c2csc(Nc3ccc(Cl)cc3)n2)s1 was read as D3 antag -26, IL-1B inflam inh -6, DT40 TDP1 CPT inconclusive, DT40 TDP1 no CPT 13µM*, D3 ag 0 and ClpP mod -16%.
`O=C1Nc2ccccc2/C1=C/c1ccc([N+](=O)[O-])cc1` gave D3 antag 10, IL-1B inflam inh -22, DT40 TDP1 CPT -7%, DT40 TDP1 no CPT 11%, D3 ag 6 and ClpP mod 1%.
Screening Cc1cc(C)c(S(=O)(=O)NCc2csc(C)n2)c(C)c1 returned D3 antag -14, IL-1B inflam inh 10, DT40 TDP1 CPT -19%, DT40 TDP1 no CPT 2%, D3 ag 1 and ClpP mod -3%.
`O=S(=O)(Nc1ccc(C(F)(F)F)cc1)c1cnc[nH]1` gave D3 antag -19, IL-1B inflam inh 12, DT40 TDP1 CPT 18µM*, DT40 TDP1 no CPT 23µM*, D3 ag -4 and ClpP mod 1%.
CCOc1ccc(-n2c(=O)c3c(C)c(C)sc3n(CC(=O)c3ccccc3)c2=O)cc1 was read as DT40 TDP1 CPT 13µM*, DT40 TDP1 no CPT 16µM*, D3 ag 9 and ClpP mod 0%.

Screening results as filed in PubChem BioAssay.
